Screening results as filed in PubChem BioAssay.
The list is not random: actives were taken first. Their share in the collection is about 9.3%.
Vaccinia Venus = vaccinia inhibition (Venus reporter); Vaccinia virus Venus reporter expression, fluorescence; Potency, µM (highest dose often 36.5 µM), actives largely listed as inhibitors; 330,000 tested, 0.46% active; AID 720580; calls by dose curve; tested in A549 cells; also: nearly all actives have a fitted effect of over 30% in size
HCV inhibitor = HCV inhibition. Huh7.5.1 HCVcc-Cre infection, luciferase reporter, 44 h. Potency, µM (highest dose often 41.8 µM), usual class: inhibitors. AID 651820. 340,000 tested, 3.4% active
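Compounds are dispensed onto cells plated 4 h earlier at 1,000 per well, with HCVcc-Cre virus (about 0.5 moi) added next. Following 44 h of culture, luminescent signal is measured for 15 sec after 15 min with substrate at room temperature.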
VACV mCherry inh = vaccinia inhibition (mCherry reporter); AID 720579; Potency, µM (doses to about 36.5 µM), hits mostly inhibitors; 310,000 tested, 0.63% active; Vaccinia virus mCherry reporter infection, fluorescence; calls by dose curve; tested in A549 cells; also: nearly all actives have a fitted effect of over 35% in size
HCMV inh = human cytomegalovirus inhibition | activity change, negative = inhibition, % at 57.5 µM | AID 1259415 | 410,000 tested, 4.5% active | HFF cells, HCMV-luciferase reporter, 72 h; stronger effect = lower value; in the data active = activity change below about -60%; inconclusive = no clear call, values can overlap the other calls; inactive = above about -39%
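Human foreskin fibroblasts infected with luciferase-reporter HCMV at MOI 1 PFU/cell, compounds at two doses. Luciferase measured 72 h post infection; normalized to buffer-only basal and Salinomycin (10uM) controls.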
Sm TGR inh = inhibitors of Schistosoma mansoni thioredoxin glutathione reductase; 360,000 tested, 3% active; purified TGR, DTNB reduction, TNB absorbance 405 nm; Q962Y6; Potency, µM (top dose mostly 114 µM), usual class: inhibitors; also: nearly all actives have a fitted effect of over 60% in size
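First, TGR (20 nM dispensed) and NADPH were mixed with compound. Second, a 15 min room-temperature incubation followed. Third, further NADPH and then DTNB were added to start the reaction. Finally, TNB absorbance was monitored kinetically.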
FMDV inh = blocks foot and mouth disease virus; FMDV antiviral cell-based qHTS; Potency, µM (series often up to 57.9 µM), usual class: inhibitors; 410,000 tested, 1.2% active; calls by dose curve; tested in HEK293T cells; also: read-out not given here; nearly all actives have a fitted effect of over 45% in size
Each line names hits and unclear results; the compound was inactive in the other large screens; ! = a repeat was not active. Unless noted, calls follow the shape of the dose curve; as a rule, active = well fitted curve in the direction sought with a large enough effect; inconclusive = small, poorly fitted or top-dose-only effect, or another doubt; inactive = no such curve, though single readings can be large; an effect the other way counts as inactive or inconclusive.

CN(CC(=O)Nc1cccc(F)c1)CC(=O)Nc1cc(S(=O)(=O)N2CCOCC2)ccc1Cl	HCV inhibitor 11µM, FMDV inh inconclusive (no result: Vaccinia Venus, VACV mCherry inh)
O=C(Cn1nnc(-c2ccccc2F)n1)Nc1ccc2c(c1)OCCO2	none
O=C(Nc1ccc([N+](=O)[O-])cc1Cl)c1cc(Cl)ccc1O	Vaccinia Venus inconclusive, HCV inhibitor 1.3µM, VACV mCherry inh inconclusive, HCMV inh -98, FMDV inh 6.3µM!
COc1ccc(-c2cc(NC=O)c3ncc(-c4cccc(C(=O)NCCN(C)C)c4)n3c2)cc1	HCMV inh -65.6 (no result: HCV inhibitor, Sm TGR inh)
Cc1cc(C)cc(NC(=O)CN2CCc3cc4c(cc3C2C)OCCCO4)c1 (stereo unspecified)	none (no result: Vaccinia Venus, VACV mCherry inh)
O=C(CSc1ncnc2ccccc12)Nc1cc(S(=O)(=O)N2CCCCC2)ccc1Cl	Vaccinia Venus inconclusive, HCV inhibitor 10µM, VACV mCherry inh inconclusive, HCMV inh inconclusive, FMDV inh inconclusive
Cc1cccc(C)c1-n1nnnc1C(c1cc2ccccc2o1)N1CCN(C/C=C/c2ccccc2)CC1 (stereo unspecified)	HCMV inh -62 (no result: HCV inhibitor, Sm TGR inh)
CC(C)Nc1nc(NC2CCCC2)nc(N2CCOCC2)n1	HCV inhibitor inconclusive
Cc1cc(C)n2nc(-c3sccc3-n3c(C)ccc3C)cc2n1	Vaccinia Venus inconclusive, HCV inhibitor 8.9µM (no result: VACV mCherry inh)
CCOc1cc(Br)c(C=O)cc1OCC	HCMV inh -92
CCn1c2ccccc2c2cc(NC(=O)CC(C)=O)ccc21	HCV inhibitor 13µM
CC(C)NC(=O)C1CCN(C(=O)c2cc3sccc3n2Cc2ccc(Cl)cc2)CC1	FMDV inh 15.8µM (no result: HCV inhibitor, HCMV inh)
O=C(CN1CCN(S(=O)(=O)c2ccc3c(c2)OCCCO3)CC1)N1CCc2ccccc21	none (no result: HCV inhibitor, Sm TGR inh)
O=[N+]([O-])c1ccc2c(c1)N([O-])C1(CCCCC1)[N+]2=O	Sm TGR inh 2.8µM
CC(Oc1ccccc1)C(=O)NNS(=O)(=O)c1ccc([N+](=O)[O-])cc1 (stereo unspecified)	none
O=C(c1ccc(Cl)cc1)N1CCN(c2ccnc3cc(Cl)ccc23)CC1	HCV inhibitor inconclusive, VACV mCherry inh inconclusive, HCMV inh inconclusive, FMDV inh 28µM (no result: Sm TGR inh)
COc1ccc(C(=O)Nc2ccc(CN3CCOCC3)cc2)cc1Br	Sm TGR inh inconclusive (no result: Vaccinia Venus, VACV mCherry inh)
Cc1nn(C)c(C(=O)Sc2ccccc2)c1[N+](=O)[O-]	Sm TGR inh 2.5µM
CC(C)(C)c1ccc(C(=O)N2CCC(C(=O)NCCC3=CCCCC3)CC2)cc1	none
CN(c1ccccc1)S(=O)(=O)c1cccc(NC(=O)CCNC(=O)c2ccccc2)c1	FMDV inh inconclusive (no result: Vaccinia Venus, VACV mCherry inh)
CCN(CC)CCCN1C(=O)C(O)=C(C(C)=O)C1c1cccc(OC)c1 (stereo unspecified)	none (no result: Vaccinia Venus, VACV mCherry inh, HCMV inh, FMDV inh)
CCCS(=O)(=O)NC(=O)C1(C)CCCN(C(=O)c2nc(C)oc2C)C1 (stereo unspecified)	none (no result: HCV inhibitor, HCMV inh, Sm TGR inh)
Cc1ccc(NC(=O)Cn2c(O)c(N=NC(=O)c3cc4ccccc4cc3O)c3ccccc32)cc1	HCV inhibitor inconclusive, HCMV inh -101
O=C(CNC(=O)c1ccc(Br)cc1)c1ccc(Br)cc1	none (no result: Vaccinia Venus, VACV mCherry inh)
COc1ccc(C(=O)/C=C/c2ccc(OC)c(Cn3nnc4ccccc43)c2)cc1	Vaccinia Venus inconclusive, VACV mCherry inh 13µM, HCMV inh inconclusive, FMDV inh 13µM
CC1(C(=O)NCc2cccc3ccccc23)CCN1Cc1ccc2ccccc2c1 (stereo unspecified)	none (no result: HCV inhibitor, Sm TGR inh)
Cc1ccc(SC(CC(=O)c2ccc(C)cc2)C(=O)O)cc1 (stereo unspecified)	Sm TGR inh 13µM (no result: VACV mCherry inh)
CC(NS(=O)(=O)c1ccc(Cl)c(Cl)c1)C(=O)OCC(=O)N1CCCCCC1 (stereo unspecified)	none
CCOC(=O)c1c(C)[nH]c(C(=O)N/N=C/c2cc([N+](=O)[O-])ccc2O)c1C	HCV inhibitor 11.2µM
COc1ccc(-c2cc(N3CCN(CCO)CC3)n3nccc3n2)cc1	none (no result: HCV inhibitor, Sm TGR inh)
CCCn1c(SCC(=O)Nc2nnc(C)s2)nnc1C1CC1	none (no result: Vaccinia Venus, VACV mCherry inh)
COc1ccccc1N1CCN(CCS(=O)(=O)c2cc(Cl)ccc2Cl)CC1	Vaccinia Venus inconclusive, VACV mCherry inh 8.9µM (no result: HCV inhibitor, Sm TGR inh)
Cc1c(NC(=O)COC(=O)c2cccc(F)c2)c(=O)n(-c2ccccc2)n1C	none (no result: HCV inhibitor, Sm TGR inh)
CCCCCCN(C(=O)CCCCCN1C(=O)NC(c2ccc(-c3ccccc3)cc2)C(C(=O)OCc2ccccc2)=C1C)C(C(=O)NCCCC)c1ccc(-c2ccccc2)cc1 (stereo unspecified)	none (no result: Vaccinia Venus, HCV inhibitor, VACV mCherry inh, FMDV inh)
CCOC(=O)c1c(C)[nH]c(C)c1S(=O)(=O)N1CCCC(C(=O)NCc2ccc(N(C)C)cc2)C1 (stereo unspecified)	none (no result: HCV inhibitor)
O=C(C#Cc1ccccc1)Nc1ccc(F)cc1	Vaccinia Venus inconclusive, HCV inhibitor inconclusive, VACV mCherry inh inconclusive, HCMV inh -102.2
Brc1cccc(-c2nnc(SCc3nc4ccccc4[nH]3)o2)c1	Vaccinia Venus inconclusive, VACV mCherry inh 10µM, FMDV inh inconclusive
COc1ccc(CCNC(=O)C2CC3Cn4c(nc5cc(Cl)c(Cl)cc54)C3N2C)cc1 (stereo unspecified)	HCV inhibitor inconclusive
C/C(=N\NC(=S)Nc1c(C)cccc1C)c1cc2ccccc2o1	Vaccinia Venus inconclusive, HCV inhibitor inconclusive, VACV mCherry inh 7.08µM
CCCCN(C(=O)C(C)Oc1ccc(Br)cc1)c1c(N)n(Cc2ccccc2)c(=O)[nH]c1=O (stereo unspecified)	HCV inhibitor inconclusive, Sm TGR inh 89.1µM
O=C(NCCSc1ccccc1)c1ccc(Br)cc1	none
C/C(=N\O)C(=O)NCCCn1ccnc1	none
Cc1ccc(-c2csc(NC(=O)c3cccc(N4C(=O)CCC4=O)c3)n2)o1	HCV inhibitor inconclusive, Sm TGR inh 8.9µM (no result: HCMV inh)
CCOc1ccc2c(c1)C(C)=CC(C)(C)N2S(=O)(=O)c1ccc(F)cc1	HCV inhibitor inconclusive (no result: Vaccinia Venus, VACV mCherry inh)
COc1ccc(OC)c(-c2csc(N(C)C(=O)Cc3ccccc3)n2)c1	HCV inhibitor inconclusive
COc1ccc(-c2ccc(SCC(=O)Nc3cccc(C(C)=O)c3)nn2)cc1OC	Vaccinia Venus inconclusive, HCV inhibitor 8.9µM
Cc1cc(Sc2nnc(N)s2)c2ccccc2n1	HCV inhibitor inconclusive, HCMV inh -108, Sm TGR inh 4µM, FMDV inh 14µM (no result: Vaccinia Venus, VACV mCherry inh)
Cc1ccc(S(=O)(=O)NNC(=O)c2cccs2)c(C)c1	Sm TGR inh inconclusive
N#Cc1c(SCC(=O)Nc2cccc(C(F)(F)F)c2)sc2c(O)cc(=O)[nH]c12	HCV inhibitor inconclusive, Sm TGR inh 32µM
Cc1nnc(N/N=C/c2ccc([N+](=O)[O-])cc2)n1N	none
CCn1c(=O)cc(OCC(=O)N2CCN(c3cccc(C)c3C)CC2)c2ccccc21	FMDV inh 20µM (no result: HCV inhibitor)
CC(=O)c1ccc(NC(=O)C(C)OC(=O)c2cccc(-n3cnnn3)c2)cc1 (stereo unspecified)	FMDV inh inconclusive
O=C1CC(N2CCN(c3ccc(O)cc3)CC2)C(=O)N1c1ccc2c(c1)OCO2 (stereo unspecified)	none (no result: Sm TGR inh)
Cc1cccc(N2CCN(C(=O)C3CCC(CNS(=O)(=O)c4ccc(Br)s4)CC3)CC2)c1C (stereo unspecified)	FMDV inh inconclusive (no result: HCV inhibitor)
Cc1cc(NC(=O)c2cc(-c3ccco3)on2)nn1Cc1ccc(Cl)cc1	Vaccinia Venus inconclusive, HCV inhibitor inconclusive, HCMV inh inconclusive
